Measurements: PubChem BioAssay (NCI)
About 79,000 compounds went through this panel and 15% of them were active in at least one assay; those are over-represented in the sample as a whole. Active and inactive are the calls of the source. Cut-off read from the data, not from the text of the source: active = growth inhibition above about 70%; inactive = the rest.

Experiments:
[1] = NCI Yeast Anticancer Drug Screen. Data for the rad52 strain (AID 147);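 note: 0% = growth of vehicle-treated control cultures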; conditions: S. cerevisiae rad52 mutant growth inhibition, stronger effect = higher value
How it was run: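 Yeast strain carrying a DNA damage repair alteration was exposed to test compounds. Growth inhibition was measured relative to vehicle-treated controls.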

[2] = NCI Yeast Anticancer Drug Screen. Data for the wt1 strain (AID 149);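 note: 0% = growth of vehicle-treated wt1 cultures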; conditions: S. cerevisiae wt1 strain (SPY 50644) growth inhibition, stronger effect = higher value
How it was run: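 Measured: growth of wt1 yeast under compound versus vehicle treatment, reported as inhibition.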

[3] = NCI Yeast Anticancer Drug Screen. Data for the rad50EPP+ strain (AID 151);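 note: 0% = growth of vehicle-treated control cultures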; conditions: S. cerevisiae rad50 mutant strain, stronger effect = higher value
How it was run: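 Yeast strain carrying rad50 alteration (rad50EPP+) exposed to compounds; growth inhibition measured relative to vehicle-treated controls.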

[4] = NCI Yeast Anticancer Drug Screen. Data for the mgt1 strain (AID 153); conditions: S. cerevisiae mgt1 mutant growth inhibition, stronger effect = higher value
How it was run: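 Yeast mgt1 strain (DNA repair/cell-cycle alteration panel) exposed to compounds; growth inhibition measured relative to vehicle-treated controls.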

[5] = NCI Yeast Anticancer Drug Screen. Data for the rad50 strain (AID 155);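 note: 0% = growth of vehicle-only cultures of the same strain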; conditions: S. cerevisiae rad50 strain growth inhibition, stronger effect = higher value
How it was run: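 Growth of the mutant yeast was measured after compound exposure and referenced to vehicle-treated cultures.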

[6] = NCI Yeast Anticancer Drug Screen. Data for the mec2-1 strain (AID 157); conditions: S. cerevisiae mec2-1 strain, stronger effect = higher value
How it was run: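 mec2-1 yeast strain, carrying an alteration in DNA damage repair or cell cycle control, was exposed to compounds; growth inhibition was measured relative to vehicle-treated controls.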

[7] = NCI Yeast Anticancer Drug Screen. Data for the rad14 strain (AID 159);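 note: 0% = growth of vehicle-treated control cultures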; conditions: S. cerevisiae rad14 strain growth inhibition, stronger effect = higher value
How it was run: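 Here, inhibition of yeast growth was measured after compound exposure, using a strain with a genetic defect in DNA damage repair and vehicle-treated cultures as the reference.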

[8] = NCI Yeast Anticancer Drug Screen. Data for the sgs1 mgt1 strain (AID 161);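 note: 0% = growth of cultures given vehicle only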; conditions: S. cerevisiae sgs1 mgt1 strain, stronger effect = higher value
How it was run: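 This yeast growth screen uses a strain with defined DNA-repair lesions; compound-treated growth is compared with vehicle-treated growth.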

[9] = NCI Yeast Anticancer Drug Screen. Data for the CLN2oe strain (AID 163);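 note: 0% = growth of vehicle-only control cultures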; conditions: S. cerevisiae CLN2oe strain, stronger effect = higher value
How it was run: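 Yeast cells carrying a defined cell-cycle control alteration were exposed to test compounds. Growth inhibition was scored against vehicle-treated control cultures.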

[10] = NCI Yeast Anticancer Drug Screen. Data for the cln2 rad14 strain (AID 165);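 note: 0% = growth equal to vehicle treated cultures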; conditions: S. cerevisiae cln2 rad14 strain, stronger effect = higher value
How it was run: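 Yeast carrying cln2 and rad14 alterations (cell cycle control and DNA damage repair) were exposed to compounds. Growth inhibition was measured against vehicle-treated controls.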

[11] = NCI Yeast Anticancer Drug Screen. Data for the bub3 strain (AID 167); conditions: S. cerevisiae bub3 mutant strain, stronger effect = higher value
How it was run: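 Whole-cell yeast assay. The mutant strain was incubated with compounds, and growth inhibition was determined by comparison with vehicle-treated cells.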

[12] = NCI Yeast Anticancer Drug Screen. Data for the wt2 strain (AID 169);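 note: 0% = growth of vehicle-treated yeast cultures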; conditions: S. cerevisiae wt2 strain growth inhibition, stronger effect = higher value
How it was run: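 Yeast cells were exposed to test compounds, and growth inhibition was measured relative to vehicle-treated controls.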

[13] = NCI Yeast Anticancer Drug Screen. Data for the mlh1 strain (AID 171);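 note: 0% = growth of vehicle-treated control cultures of the same strain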; conditions: S. cerevisiae mlh1 strain growth inhibition, stronger effect = higher value
How it was run: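 Yeast carrying a defined genetic alteration in DNA damage repair or cell cycle control were exposed to test compounds. Growth inhibition was measured relative to vehicle-treated controls.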

[14] = NCI Yeast Anticancer Drug Screen. Data for the sgs1 strain (AID 173);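 note: 0% = growth of vehicle-only control cultures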; conditions: S. cerevisiae sgs1 mutant, stronger effect = higher value
How it was run: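 Yeast mutant strains carrying defined defects in DNA damage repair or cell cycle control were exposed to test compounds. Growth inhibition was scored against vehicle-treated controls.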

[15] = NCI Yeast Anticancer Drug Screen. Data for the rad18 strain (AID 177); conditions: S. cerevisiae rad18 mutant growth inhibition, stronger effect = higher value
How it was run: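 Yeast carrying a defined DNA damage repair alteration were exposed to compounds. Growth inhibition was expressed relative to vehicle-treated controls.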

[16] = at 5.0 µM (retest, dose inferred, filed as 0.5)
[17] = at 50.0 µM (retest, dose inferred, filed as 5.0)

Measured: growth inhibition

CCCCCCCCCCCCCCCCCCNc1nc(=O)n(C2CC(OP(=O)(O)OCC3OC(n4cc(F)c(=O)[nH]c4=O)CC3O)C(CO)O2)cc1F (stereo not given)
inactive: [1]; at 1.2 µM 14% | [1]; at 3.7 µM 12% | [1]; at 11.0 µM -1% | [1]; at 33.0 µM 11% | [1]; at 100.0 µM 66% | [2]; at 1.2 µM 4% | [2]; at 3.7 µM -4% | [2]; at 11.0 µM -13% | [2]; at 33.0 µM -8% | [2]; at 100.0 µM 46% | [3]; at 1.2 µM 9% | [3]; at 3.7 µM 12% | [3]; at 11.0 µM 7% | [3]; at 33.0 µM 8% | [3]; at 100.0 µM 23% | [4]; at 1.2 µM 25% | [4]; at 3.7 µM 8% | [4]; at 11.0 µM -1% | [4]; at 33.0 µM 32% | [5]; at 1.2 µM 27% | [5]; at 3.7 µM 28% | [5]; [16] 34% | [5]; at 11.0 µM 22% | [5]; at 33.0 µM 37% | [6]; at 1.2 µM 9% | [6]; at 3.7 µM 15% | [6]; [16] 24% | [6]; at 11.0 µM 3% | [6]; at 33.0 µM -1% | [6]; at 100.0 µM 61% | [7]; at 1.2 µM 9% | [7]; at 3.7 µM 0% | [7]; at 11.0 µM 3% | [7]; at 33.0 µM -4% | [7]; at 100.0 µM 51% | [8]; [16] 59% | [9]; at 1.2 µM -23% | [9]; at 3.7 µM -33% | [9]; at 11.0 µM -42% | [9]; at 33.0 µM -9% | [9]; at 100.0 µM 54% | [10]; [16] 7% | [10]; [17] 68% | [11]; at 1.2 µM 4% | [11]; at 3.7 µM 5% | [11]; [16] 15% | [11]; at 11.0 µM -27% | [11]; at 33.0 µM -10% | [11]; at 50.0 µM 68.3% | [11]; at 100.0 µM 40% | [12]; at 1.2 µM -38% | [12]; at 3.7 µM -34% | [12]; at 11.0 µM -68% | [12]; at 33.0 µM 15% | [13]; at 1.2 µM 10% | [13]; at 3.7 µM 19% | [13]; at 11.0 µM 7% | [13]; at 33.0 µM 18% | [14]; at 1.2 µM 1% | [14]; at 3.7 µM -5% | [14]; at 11.0 µM -9% | [14]; at 33.0 µM 22% | [15]; at 1.2 µM 9% | [15]; at 3.7 µM -9% | [15]; at 11.0 µM -16% | [15]; at 33.0 µM 35%
active: [4]; at 100.0 µM 77% | [5]; [17] 88% | [5]; at 50.0 µM 83.9% | [5]; at 100.0 µM 88% | [6]; [17] 91% | [6]; at 50.0 µM 89.4% | [8]; [17] 95% | [8]; at 50.0 µM 87.7% | [10]; at 50.0 µM 86.3% | [11]; [17] 93% | [12]; at 100.0 µM 79% | [13]; at 100.0 µM 75% | [14]; at 100.0 µM 78% | [15]; at 100.0 µM 89%

CCCCCCCCSC1=C(Cl)C(=O)C(OC)=C(OC)C1=O
inactive: [1]; at 1.2 µM -25% | [1]; at 3.7 µM -19% | [1]; at 11.0 µM 15% | [1]; at 33.0 µM 53% | [2]; at 1.2 µM -55% | [2]; at 3.7 µM -23% | [2]; at 11.0 µM -17% | [2]; at 33.0 µM 0% | [3]; at 1.2 µM -29% | [3]; at 3.7 µM -44% | [3]; at 11.0 µM -1% | [3]; at 33.0 µM 18% | [4]; at 1.2 µM -30% | [4]; at 3.7 µM -41% | [4]; at 11.0 µM -24% | [4]; at 33.0 µM 17% | [5]; at 1.2 µM -25% | [5]; at 3.7 µM -16% | [5]; [16] 25% | [5]; at 11.0 µM -17% | [5]; at 33.0 µM 19% | [5]; [17] 68% | [5]; at 50.0 µM 22.6% | [6]; at 1.2 µM -37% | [6]; at 3.7 µM -30% | [6]; [16] 24% | [6]; at 11.0 µM -4% | [6]; at 33.0 µM 13% | [6]; [17] 68% | [6]; at 50.0 µM 54.1% | [7]; at 1.2 µM -32% | [7]; at 3.7 µM -11% | [7]; at 11.0 µM -14% | [7]; at 33.0 µM 2% | [7]; at 100.0 µM 66% | [8]; [16] 22% | [8]; [17] 10% | [8]; at 50.0 µM 69.1% | [9]; at 1.2 µM -16% | [9]; at 3.7 µM -6% | [9]; at 11.0 µM 21% | [9]; at 33.0 µM 33% | [10]; [16] 13% | [10]; [17] -24% | [10]; at 50.0 µM 35.1% | [11]; at 1.2 µM -40% | [11]; at 3.7 µM -30% | [11]; [16] 20% | [11]; at 11.0 µM -43% | [11]; at 33.0 µM -15% | [11]; [17] 6% | [11]; at 50.0 µM 59% | [11]; at 100.0 µM 57%
active: [1]; at 100.0 µM 87% | [2]; at 100.0 µM 88% | [3]; at 100.0 µM 73% | [4]; at 100.0 µM 85% | [5]; at 100.0 µM 83% | [6]; at 100.0 µM 80% | [9]; at 100.0 µM 80%
